# Data as given in the antibiotic and cytotoxicity screens of Wong et al. (2023).
# About 3,300 (8.5%) of roughly 39,000 compounds were called active. What follows is part of a selection rich in actives, with near analogues and random picks from the rest.
# System: HepG2
# Test: cytotoxicity call (relative viability < 0.9)
# Settings: 10 µM
row,Compound,cytotoxicity call
1,Cc1noc(C)c1S(=O)(=O)N(C)C[C@H]1Oc2ccc(NS(=O)(=O)c3ccc(F)cc3)cc2CC(=O)N([C@@H](C)CO)C[C@@H]1C,inactive
2,C[C@H]1CCCCO[C@H](CN(C)C(=O)C2CCCCC2)[C@@H](C)CN([C@@H](C)CO)C(=O)c2cc(NC(=O)Nc3ccc4c(c3)OCO4)ccc2O1,inactive
3,CC(=O)N[C@@H](CC(C)C)C(=O)O [listing 1 of 2 here],inactive
4,C[C@@H]1CN([C@H](C)CO)C(=O)Cc2cc(NC(=O)Cn3cnnn3)ccc2O[C@H]1CN(C)Cc1ccc(Cl)c(Cl)c1,inactive
5,C[C@H]1CN([C@@H](C)CO)C(=O)c2cccc(NC(=O)Nc3ccccc3)c2O[C@H]1CN(C)Cc1ccc(C(=O)Nc2ccccc2N)cc1,active
6,C[C@H](CO)N1C[C@H](C)[C@@H](CN(C)S(=O)(=O)c2cccs2)Oc2ccc(NS(C)(=O)=O)cc2CC1=O,inactive
7,C[C@@H]1CCCCO[C@H](CN(C)C(=O)C2CCCCC2)[C@H](C)CN([C@H](C)CO)C(=O)c2cc(NC(=O)NC3CCCCC3)ccc2O1,inactive
8,F[C@H]1CCNC1,inactive
9,COCCOC(=O)N1C(=O)[C@@]2(c3cc(C#CCCO)ccc31)[C@H](c1ccccc1OCCO)N1[C@H](c3ccccc3)[C@H](c3ccccc3)OC(=O)[C@H]1[C@@H]2C(=O)N1CCc2cc(OC)c(OC)cc2C1,inactive
10,C[C@@H]1CN([C@H](C)CO)C(=O)c2cc(NC(=O)Nc3cccc4ccccc34)ccc2O[C@H]1CN(C)Cc1ccc(C(=O)Nc2ccccc2N)cc1,inactive
11,CCS(=O)(=O)Nc1ccc2c(c1)C(=O)N(C)[C@@H]1CC[C@@H](CC(=O)NCc3ccccc3F)O[C@H]1CO2,inactive
12,C[C@@H]1CN([C@H](C)CO)C(=O)c2cc(NC(=O)CCC(F)(F)F)ccc2O[C@@H](C)CCCCO[C@H]1CN(C)Cc1ccc(C(=O)O)cc1,inactive
13,CC[C@H]1OC(=O)[C@H](C)[C@@H](O[C@H]2C[C@@](C)(OC)[C@@H](O)[C@H](C)O2)[C@@H](C)[C@@H](O[C@H]2O[C@H](C)C[C@H](N(C)C)[C@H]2O)[C@](C)(O)C[C@@H](C)C(=O)[C@H](C)[C@@H](O)[C@]1(C)O,inactive
14,CNC(=O)[C@H]1C[C@H]2CCN(S(=O)(=O)N(C)C)C[C@H]2O1,inactive
15,COc1ccc(NC(=O)Nc2ccc3c(c2)C(=O)N([C@H](C)CO)C[C@@H](C)[C@H](CN(C)CC2CCCCC2)OCCCC[C@@H](C)O3)cc1,active
16,C#CCN(C)CCCOc1ccc(Cl)cc1Cl.Cl,inactive
17,C[C@@H]1CCCCO[C@@H](CN(C)Cc2ccc(Cl)c(Cl)c2)[C@H](C)CN([C@H](C)CO)C(=O)c2cc(NS(=O)(=O)c3ccccc3)ccc2O1,active
18,CC(C)NC(=O)Nc1cccc2c1O[C@H](CN(C)S(=O)(=O)c1ccc(Cl)cc1)[C@H](C)CN([C@@H](C)CO)C2=O,inactive
19,O=S(=O)(NCc1ccco1)N1CCOCC1,inactive
20,C[C@@H]1CN([C@@H](C)CO)C(=O)c2cc(NC(=O)CCCCCC(=O)Nc3ccccc3N)ccc2O[C@@H]1CN(C)C(=O)Nc1ccc(C(F)(F)F)cc1,inactive
21,CC(C)CN(C(=O)COC(=O)c1c2c(nc3ccccc13)CCC2)c1c(N)n(Cc2ccccc2)c(=O)[nH]c1=O,inactive
22,C[C@H]1CN([C@@H](C)CO)C(=O)c2cccc(NC(=O)Nc3cccc4ccccc34)c2O[C@H]1CN(C)Cc1ccc2c(c1)OCO2,inactive

row,Compound,cytotoxicity call
1,CSc1cc(-c2ccc(Cl)cc2)nc(-c2cccs2)c1,inactive
2,CC(C)(C)OC(=O)NCCOCCOCCOc1ccc(N(C(=O)CCl)[C@@H](C(=O)NCCc2ccccc2)c2cccs2)cc1Cl,active
3,COc1ccc(CCNC(=O)[C@@]2(Cc3ccccc3I)c3ccccc3C(=O)N(C3CCCCC3)[C@H]2c2ccc(CO)cc2)cc1,inactive
4,C[C@@H]1CN([C@@H](C)CO)C(=O)c2cc(NC(=O)Nc3ccc4c(c3)OCO4)ccc2O[C@@H](C)CCCCO[C@@H]1CN(C)Cc1ccccc1,active
5,O=C(CN1CCOCC1)NCC[C@H]1CC[C@@H](NC(=O)c2ccc3c(c2)OCO3)[C@@H](CO)O1,inactive
6,C[C@@H]1CN([C@@H](C)CO)C(=O)c2cc(NC(=O)Nc3cccc4ccccc34)ccc2O[C@@H](C)CCCCO[C@H]1CN(C)Cc1ccc(C(F)(F)F)cc1,inactive
7,O=C(C[C@H]1CC[C@@H]2[C@H](COC[C@H](O)CN2Cc2cccc(C(F)(F)F)c2)O1)NCCc1ccncc1,inactive
8,C[C@@H]1CN([C@@H](C)CO)C(=O)c2cc(NC(=O)NC3CCCCC3)ccc2O[C@@H](C)CCCCO[C@@H]1CN(C)Cc1ccc2c(c1)OCO2,inactive
9,O=C(O)c1cc(=O)c2ccccc2o1,inactive
10,CCCCCCCCCCCCCCCC(=O)OC[C@@H](NC(=O)C(Cl)Cl)[C@H](O)c1ccc([N+](=O)[O-])cc1,inactive
11,COc1ccc(CN(C)C[C@H]2OCCCC[C@@H](C)Oc3ccc(NC(=O)C4CCCCC4)cc3C(=O)N([C@@H](C)CO)C[C@H]2C)cc1,inactive
12,C[C@@H]1CN([C@@H](C)CO)C(=O)c2cc(NS(=O)(=O)c3ccc(Cl)cc3)ccc2O[C@@H](C)CCCCO[C@@H]1CN(C)CC1CCCCC1,inactive
13,C[C@@H]1CN([C@H](C)CO)C(=O)c2cc(NC(=O)Nc3ccc(F)cc3)ccc2O[C@@H](C)CCCCO[C@H]1CN(C)S(=O)(=O)c1ccc(Cl)cc1,active
14,COc1ccc(CN(C)C[C@H]2OCCCC[C@H](C)Oc3ccc(NS(=O)(=O)c4ccc(F)cc4)cc3C(=O)N([C@H](C)CO)C[C@H]2C)cc1,inactive
15,CCC[C@@H](O)C#Cc1cnc2c(c1)C(=O)N([C@H](C)CO)C[C@H](C)[C@H](CN(C)S(=O)(=O)c1cccc(F)c1)O2,inactive
16,C[C@@H]1CN([C@@H](C)CO)C(=O)c2cccc(NC(=O)c3ccc(-c4nccs4)cc3)c2O[C@@H]1CN(C)C(=O)Nc1ccc2c(c1)OCO2,inactive
17,C[C@H](CCC(=O)NCCS(=O)(=O)O)[C@H]1CC[C@H]2[C@@H]3[C@H](O)C[C@@H]4C[C@H](O)CC[C@]4(C)[C@H]3C[C@H](O)[C@]12C,inactive
18,COc1ccc(cc1)S(=O)(=O)N1CC[C@]2(CC1)CN([C@@H](CO)c1c2c2ccc(cc2n1C)OC)C(=O)CN(C)C,inactive
19,C[C@@H]1CN([C@@H](C)CO)C(=O)c2cccc(NC(=O)CCCCCC(=O)Nc3ccccc3N)c2O[C@@H]1CN(C)C(=O)Nc1ccc(C(F)(F)F)cc1,inactive
20,NNC(=O)CNc1ccc2c(c1)OCO2,inactive
21,C[C@@H]1CN([C@@H](C)CO)C(=O)Cc2cc(NC(=O)CCCCCC(=O)Nc3ccccc3N)ccc2O[C@H]1CN(C)Cc1ccc(C(F)(F)F)cc1,inactive
22,C[C@@H]1CN([C@@H](C)CO)C(=O)Cc2cc(NC(=O)NC3CCCCC3)ccc2O[C@@H]1CN(C)Cc1ccc(Oc2ccccc2)cc1,active

row,Compound,cytotoxicity call
1,CC(=O)N[C@@H](CC(C)C)C(=O)O [listing 2 of 2 here],inactive
2,C[C@H]1CN([C@@H](C)CO)C(=O)Cc2cc(NC(=O)NC3CCCCC3)ccc2O[C@@H]1CN(C)S(=O)(=O)c1cn(C)cn1,inactive
3,C[C@H](CO)N1C[C@H](C)[C@H](CN(C)S(=O)(=O)c2ccc(Cl)cc2)Oc2c(NC(=O)c3cnccn3)cccc2C1=O,inactive
4,C[C@@H]1CN([C@@H](C)CO)C(=O)Cc2cc(NC(=O)Nc3ccc(C(F)(F)F)cc3)ccc2O[C@@H]1CN(C)C(=O)NC1CCCCC1,active
5,C[C@H]1CN([C@@H](C)CO)C(=O)c2cc(NC(=O)Nc3ccc(C(F)(F)F)cc3)ccc2O[C@H]1CN(C)C(=O)Nc1ccc(C(F)(F)F)cc1,inactive
6,C[C@@H]1CN([C@@H](C)CO)C(=O)Cc2cc(NC(=O)CCC(F)(F)F)ccc2O[C@H]1CN(C)Cc1ccc(Oc2ccccc2)cc1,active
7,CC(C)NC(=O)N(C)C[C@H]1Oc2cc(C#Cc3cccc(F)c3)ccc2S(=O)(=O)N([C@H](C)CO)C[C@H]1C,inactive
8,Cc1ccc(S(=O)(=O)N2CCO[C@@H]2CNC(=O)C(=O)NCc2ccccn2)cc1,inactive
9,CCCNC(=O)N1C[C@]2(CN(C2)S(=O)(=O)c2ccccc2)c2c(n(c3cc(ccc23)OC)C)[C@@H]1CO,inactive
10,COc1ccc([C@@H]([C@H](Cc2ccccc2)OC(C)=O)N2C[C@@H](CC(=O)N(C)C)[C@@H]3C(=NO[C@H]3c3ccccc3)[C@@H]2Cc2ccccc2)cc1,inactive
11,C[C@H](CO)N1C[C@H](C)[C@H](CN(C)Cc2ccc(-c3ccccc3)cc2)Oc2ccc(NC(=O)CCCCCC(=O)Nc3ccccc3N)cc2CC1=O,active
12,C[C@@H]1CCCCO[C@@H](CN(C)C(=O)CCC(F)(F)F)[C@@H](C)CN([C@H](C)CO)C(=O)c2cc(NC(=O)Nc3ccc(F)cc3)ccc2O1,inactive
13,O=C(/C=C/c1ccc(O)c(O)c1)O[C@@H]1C[C@](O)(C(=O)O)C[C@@H](OC(=O)/C=C/c2ccc(O)c(O)c2)[C@H]1O,inactive
14,CN(C)c1ccc2c(=O)[nH][nH]c(=O)c2c1,inactive
15,Cc1ccc(S(=O)(=O)N(C)C[C@@H]2Oc3cc(C#Cc4ccccc4)ccc3S(=O)(=O)N([C@@H](C)CO)C[C@H]2C)cc1,inactive
16,CC(C)NC(=O)N(C)C[C@@H]1Oc2c(NS(=O)(=O)c3ccccc3)cccc2C(=O)N([C@@H](C)CO)C[C@@H]1C,inactive
17,C[C@H](CO)N1C[C@H](C)[C@H](CN(C)C(=O)NC2CCCCC2)OCCCC[C@H](C)Oc2ccc(NS(=O)(=O)c3cccs3)cc2C1=O,inactive
18,CC1OC1P(=O)([O-])[O-].[Ca+2] (stereo not given),inactive
19,C[C@H]1CN([C@@H](C)CO)C(=O)c2c(c3ccccc3n2C)-c2ccccc2CO[C@H]1CN(C)C(=O)Nc1cccc(C(F)(F)F)c1,inactive
20,Fc1cccc(-c2csc(COc3ccccc3Cl)n2)c1,inactive
21,C[C@@H]1CN([C@H](C)CO)C(=O)c2cccc(NC(=O)c3ccc(-c4nccs4)cc3)c2O[C@@H]1CN(C)C(=O)Nc1cccc2ccccc12,inactive
